Sfp PPTase inh – qHTS Assay for Inhibitors of Bacillus subtilis Sfp phosphopantetheinyl transferase (PPTase); 310,000 tested, 3.5% active; Potency, µM, for inactives: largest response in the series, negative = inhibition, most hits filed as inhibitors; Biochemical Sfp PPTase activity, qHTS; 4'-phosphopantetheinyl transferase ffp (Bacillus subtilis), Q9F4F7;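 further: the enzyme is Sfp with the accession as filed and its product quenches rhodamine fluorescence; 0% = enzyme reaction without inhibitor and -100% = no enzyme wells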
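Compounds were incubated with enzyme (final 15 nM) for 15 min at room temperature before substrate addition started the reaction. Fluorescence at 525 nm excitation, 598 nm emission was recorded immediately and after 30 minutes.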
L3MBTL1 block – qHTS Assay for the Inhibitors of L3MBTL1. Lethal(3)malignant brain tumor-like protein 1 (Homo sapiens), Q9Y468. AlphaScreen L3MBTL1–H3K9me1 peptide binding. Potency, µM (doses to about 57.1 µM), inactives show at the highest dose activity, negative = inhibition, usual class: inhibitors. 230,000 tested, 0.66% active. AID 485360, 2010; further: on the % scale 0 is the no-effect control and ±100 the full control effect; nearly all actives have a fitted effect of over 60% in size
Target sequence (Q9Y468 whole entry, looked up): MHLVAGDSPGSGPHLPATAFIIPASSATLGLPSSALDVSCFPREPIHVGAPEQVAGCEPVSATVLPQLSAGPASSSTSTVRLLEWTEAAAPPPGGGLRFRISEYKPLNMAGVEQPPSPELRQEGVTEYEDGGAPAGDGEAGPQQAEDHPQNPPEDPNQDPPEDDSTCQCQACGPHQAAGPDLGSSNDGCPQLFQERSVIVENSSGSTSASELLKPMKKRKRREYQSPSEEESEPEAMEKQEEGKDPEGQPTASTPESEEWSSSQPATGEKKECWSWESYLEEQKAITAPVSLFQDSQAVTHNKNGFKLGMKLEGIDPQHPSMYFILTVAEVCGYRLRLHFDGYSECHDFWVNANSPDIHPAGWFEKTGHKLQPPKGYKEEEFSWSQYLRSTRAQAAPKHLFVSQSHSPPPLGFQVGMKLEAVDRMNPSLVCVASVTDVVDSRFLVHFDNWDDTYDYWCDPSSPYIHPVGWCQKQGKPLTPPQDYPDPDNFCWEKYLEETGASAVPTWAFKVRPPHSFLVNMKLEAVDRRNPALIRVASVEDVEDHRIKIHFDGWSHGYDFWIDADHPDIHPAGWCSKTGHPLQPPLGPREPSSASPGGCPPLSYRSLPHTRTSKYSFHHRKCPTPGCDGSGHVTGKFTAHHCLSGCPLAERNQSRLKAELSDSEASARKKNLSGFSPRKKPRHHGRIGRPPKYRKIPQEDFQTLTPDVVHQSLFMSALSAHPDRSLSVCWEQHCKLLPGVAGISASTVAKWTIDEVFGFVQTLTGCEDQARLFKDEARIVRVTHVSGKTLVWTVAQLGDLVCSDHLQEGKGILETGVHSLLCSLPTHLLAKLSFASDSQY
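Read-out is AlphaScreen signal from streptavidin donor and nickel chelate acceptor beads (10 ug/mL final each) bridging L3MBTL1 (50 nM) and biotinylated K9-monomethylated H3(1-15) peptide (75 nM), after 30 min compound exposure at room temperature.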
BAZ2B block – qHTS Assay for Inhibitors of BAZ2B; Potency, µM (highest dose often 114 µM), for the others: at the top dose activity change, negative = inhibition, usual class: inhibitors; 360,000 tested, 4.4% active; AlphaScreen BAZ2B-H3K14Ac peptide displacement; Bromodomain adjacent to zinc finger domain protein 2B (Homo sapiens), Q9UIF8; further: on the % scale 0 is the no-effect control and ±100 the full control effect; nearly all actives have a fitted effect of over 60% in size
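Protein-peptide AlphaScreen: BAZ2B 50 nM, b-H3K14Ac 50 nM, 1x PBS pH 7.4 + 0.01% Tween-20. Preincubation 30 min RT; cpd 30 min RT (top 110 uM); beads 20 min RT, light-protected.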
G9a inh – qHTS Assay for Inhibitors of Histone Lysine Methyltransferase G9a; Histone-lysine N-methyltransferase EHMT2 (Homo sapiens), Q96KQ7; G9a H3K9 monomethylation, AlphaScreen, 2 h; Potency, µM (top dose mostly 102 µM), inactives show at the top dose activity, negative = inhibition, most hits filed as inhibitors; 350,000 tested, 8.8% active; further: on the % scale 0 is the no-effect control and ±100 the full control effect; nearly all actives have a fitted effect of over 75% in size
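Quantitative HTS format: methyltransferase activity on a biotin-tagged H3K9 peptide is measured by AlphaScreen, using a rabbit anti-monomethyl-H3K9 antibody with streptavidin donor and anti-IgG acceptor beads. Final levels are 20 nM enzyme, 500 nM peptide, 20 uM SAM; 2 h RT.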
HP1b binding inh – HTS for Inhibitors of HP1-beta Chromodomain Interactions with Methylated Histone Tails | Chromobox protein homolog 1 (Homo sapiens), P83916 | AlphaScreen HP1-beta / biotin-H3K9me3 peptide binding | Potency, µM (top dose mostly 114 µM), without a hit: top-dose activity change, negative = inhibition, most hits filed as inhibitors | 390,000 tested, 0.56% active; further: nearly all actives have a fitted effect of over 70% in size
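AlphaScreen: HP1-beta (50 nM) preformed 30 min with biotin-H3(1-18)K9me3 peptide (50 nM) in PBS pH 7.4, 0.01% Tween-20. Compound added for 30 min at RT, then streptavidin donor/nickel chelate acceptor beads (10 ug/mL) for 30 min.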
JMJD2A Tudor inh – qHTS Assay for Inhibitors of JMJD2A-Tudor Domain; AlphaScreen JMJD2A-Tudor / H3K4me3 peptide binding; 390,000 tested, 4.4% active; Potency, µM (top dose mostly 114 µM), without a hit: top-dose activity change, negative = inhibition, usual class: inhibitors; further: on the % scale 0 is the no-effect control and ±100 the full control effect; nearly all actives have a fitted effect of over 50% in size
* marks the source's active call; other numbers are inactive results; ? = inconclusive; . = no result given; [ ] = another dose, or the depositor's remark. Shown are actives, neighbours in structure and some others; about 12% of the full set was active somewhere. The call rests on the fitted dose curve; in most records, active means well fitted curve in the direction sought with a large enough effect; inconclusive means small, poorly fitted or top-dose-only effect, or another doubt; inactive means no such curve, though single readings can be large; an effect the other way counts as inactive or inconclusive. Potency means the concentration at half of the fitted maximal effect.

SMILES	Sfp PPTase inh	L3MBTL1 block	BAZ2B block	G9a inh	HP1b binding inh	JMJD2A Tudor inh
O=C(NCC1CCN(C(=O)c2c(F)c(F)c(F)c(F)c2F)CC1)c1c(F)c(F)c(F)c(F)c1F	6%	.	-1%	79µM*	24%	3%
Cc1oc2c(O)c(O)ccc2c(=O)c1-c1ccccc1	50µM*	.	?	?	17%	8.9µM*
O=C(Nc1ccc(S(=O)(=O)N2CCOCC2)cc1)c1ccc(Br)o1	9%	4%[11.4 µM]	9%	1%[12.7 µM]	37%	-4%
Cc1ccc2c(Cl)c(Cc3ccccc3)c(=S)[nH]c2n1	.	.	.	.	?	32µM*
C/C(=N\Nc1ccc(S(=O)(=O)N2CCOCC2)cc1[N+](=O)[O-])C(C)C	19%	-6%	.	?	?	45µM*
Cc1cccc(OCCCC(=O)NC2CCCCC2)c1	2%	7%	12%	7%	34%	-1%
CCN1/C(=C2\C(=O)N(C)C(=S)N2C)C=Cc2cc(C)ccc21	45µM*	-23%	45µM*	10µM*	-66%	50µM*
O=C1CCCC2(O)C1C(c1cccc(Br)c1)NC(=O)N2Cc1ccccc1 (stereo not drawn)	?	23%	30%	45µM*	51%	7%
COC(=O)C1CCN(CC(=O)Nc2ccc(OC)c(Cl)c2)CC1	9%	-8%	-15%	5%	39%	-8%
COc1ccc(C(c2c(C)[nH]n(-c3ccccc3)c2=O)c2c(C)[nH]n(-c3ccccc3)c2=O)cc1OC	1%	?	?	?	-51%	?
Cc1ccc(CCNC(=O)C2CC(=O)N(CCc3ccc(C)cc3)C2)cc1 (stereo not drawn)	.	.	2%	-1%[59 µM]	11%	-22%
COc1ccc(-n2nc(C(=O)N3CCCCC3C)c3c4ccccc4n(C)c3c2=O)cc1Cl (stereo not drawn)	.	.	.	-48%[59 µM]	20%	-10%
CCOc1ccc(/C(CCC(=O)O)=N/NC(=S)NC(C)C)cc1	35µM*	4%	-26%	22µM*	-10%	-20%
COC(=O)c1c(NC(=O)Cc2ccccc2)sc2c1C(C(=O)OC)CC2 (stereo not drawn)	79µM*	-4%	?	40µM*	-8%	-13%
Cc1nn(C)c2c1c(C(F)(F)F)cc(=O)n2Cc1cccc(Br)c1	.	.	169%	69%[59 µM]	98%	60%
CCc1cc(=O)oc2c(C)c(OCC(=O)Nc3ccc(S(=O)(=O)N(CC)CC)cc3)ccc12	.	.	-1%	3%[59 µM]	37%	-9%
Cc1ccc2c(CC(=O)NCc3ccc4c(c3)OCO4)coc2c1	21%	.	0%	2%[12.7 µM]	29%	0%
CC(C)C[C@@H](CC(=O)N[C@H](CC(=O)N[C@@H]1CCNC[C@H]1C(=O)N[C@H](CC(=O)N[C@@H](CCC(=O)O)CC(=O)O)CC(C)C)C(C)C)NC(=O)[C@@H]1CNCC[C@H]1N	-11%	.	.	.	.	.
CCCCn1c(N)c(N(CC(C)C)C(=O)c2cc3ccccc3cc2OC)c(=O)[nH]c1=O	.	.	.	.	9%	-6%
CCOC(=O)C1CCCN(c2nc3c(S(=O)(=O)c4ccc(Br)cc4)nnn3c3ccsc23)C1 (stereo not drawn)	.	.	-9%	-15%[59 µM]	35%	89µM*
CN(C)S(=O)(=O)c1ccc(C(=O)NCc2ccccc2)cc1	8%	4%	.	-5%[59 µM]	16%	3%
Cc1cccc(OCC(=O)NCCCNC(=O)c2ccc(C)nc2)c1	19%	.	-1%	7%	27%	-14%
CCc1c(C)sc(NC(=O)c2cc(-c3cccc(Cl)c3)on2)c1C#N	.	.	-2%	3.2µM*	-11%	-11%
C[S+](C)CC[C@H](N)C(=O)O	2%	.	.	-11%[12.7 µM]	.	.
CCOC(=O)N1CCN(Cc2nc3cc(NC(=O)c4cccc(C)c4)ccc3n2C(C)C)CC1	.	.	?	9%[59 µM]	23%	-30%
SMILES	Sfp PPTase inh	L3MBTL1 block	BAZ2B block	G9a inh	HP1b binding inh	JMJD2A Tudor inh
COc1ccc(N2C(=O)CSC2c2ccccc2F)c(OC)c1 (stereo not drawn)	13%	.	-1%	-8%	-7%	-11%
COC(=O)c1c(NC(=O)CN2C(=O)c3ccccc3C2=O)sc(Cc2ccc3c(c2)OCO3)c1C	6%	0%	-6%	50µM*	-8%	-2%
CCCOc1ccc(C(=O)N(Cc2ccc(N(C)C)cc2)CC2CCCO2)cc1 (stereo not drawn)	.	.	40µM*	11µM*	?	40µM*
COc1ccc2[nH]c(C(=O)N3CCC(CO)(Cc4cccc(C(F)(F)F)c4)CC3)c(C)c2c1	16%	-2%	-38%	79µM*	11%	-29%
COc1cccc2c1C(=O)c1c(O)c3c(c(O)c1C2=O)C[C@](O)(C(=O)CO)C[C@@H]3O[C@H]1C[C@H](N)[C@@H](O)[C@H](C)O1	11%	.	.	?	.	.
CCOCCn1c(SC)nc2c1c(=O)[nH]c(=O)n2C	18µM*	1%	13%	?	?	89µM*
Cc1ccc(S(=O)(=O)/N=C2/NC(=O)/C(=C\c3ccco3)S2)cc1	15%	-10%	-13%	40µM*	0%	-31%
O=C(Cn1nnc(-c2ccccc2)n1)N/N=C/c1cccc([N+](=O)[O-])c1O	4%	1%	45µM*	4%	29%	?
CCNC(=S)NNc1nc(N2CCOCC2)nc(N2CCOCC2)n1	14µM*	.	.	?	-37%	-11%
COc1ccc(/C(O)=C2/C(=O)C(=O)N(CCN(C)C)C2c2ccc(OC)c(OC)c2)c(C)c1 (stereo not drawn)	6%	2%	-38%	40µM*	19%	-13%
CN(Cc1nccs1)C(=O)CC1C(=O)NCCN1Cc1ccc(-c2ccccc2)cc1 (stereo not drawn)	45µM*	-24%	-35%	?	-1%	?
CCn1c(COc2ccc(C(C)C)cc2)nnc1SCC(=O)Nc1nccs1	19%	.	-18%	10µM*	24%	-9%
CCN1CCN(C(=O)NCc2ccccc2)CC1	-9%	.	-3%	22µM*	?	1.6µM*
COc1ccc(/C=C/C(=O)OCC(=O)Nc2ccc(N3CCOCC3)cc2)cc1	-10%	.	-2%	30%	55%	-23%
COc1ccc(C(CNCC(O)COc2c(C)ccc(C)c2C)N(C)C)cc1 (stereo not drawn)	-13%	.	56µM*	-19%	3%	22µM*
Cc1cc(-c2cn3ccccc3n2)c(C)n1-c1ccccc1	-11%	-11%	?	50µM*	?	56µM*
